From PubChem BioAssay (NCATS)
Values joined by “and” are separate entries in the source; they are usually repeats but may differ in a detail not shown here. Equal values may be shown once. Unmarked numbers belong to inactive results. Records with an inconclusive call do not appear. A call without a number means that no potency is given here. Active and inactive are the calls of the source. Unless noted, calls come from the whole dose curve; as a rule, active = well fitted curve in the direction sought with a large enough effect; inconclusive = small, poorly fitted or top-dose-only effect, or another doubt; inactive = no such curve, though single readings can be large; an effect the other way counts as inactive or inconclusive.

Tests used:
[1] = molecular target: Transient receptor potential cation channel subfamily V member 1 (Homo sapiens) (UniProt Q8NER1); experiment: HTS Assay for Compounds that Act as Enhancers of the Vanilloid Receptor 1 (AID 488979)
Transient receptor potential cation channel subfamily V member 1 (Homo sapiens), sequence (Q8NER1 whole entry, looked up): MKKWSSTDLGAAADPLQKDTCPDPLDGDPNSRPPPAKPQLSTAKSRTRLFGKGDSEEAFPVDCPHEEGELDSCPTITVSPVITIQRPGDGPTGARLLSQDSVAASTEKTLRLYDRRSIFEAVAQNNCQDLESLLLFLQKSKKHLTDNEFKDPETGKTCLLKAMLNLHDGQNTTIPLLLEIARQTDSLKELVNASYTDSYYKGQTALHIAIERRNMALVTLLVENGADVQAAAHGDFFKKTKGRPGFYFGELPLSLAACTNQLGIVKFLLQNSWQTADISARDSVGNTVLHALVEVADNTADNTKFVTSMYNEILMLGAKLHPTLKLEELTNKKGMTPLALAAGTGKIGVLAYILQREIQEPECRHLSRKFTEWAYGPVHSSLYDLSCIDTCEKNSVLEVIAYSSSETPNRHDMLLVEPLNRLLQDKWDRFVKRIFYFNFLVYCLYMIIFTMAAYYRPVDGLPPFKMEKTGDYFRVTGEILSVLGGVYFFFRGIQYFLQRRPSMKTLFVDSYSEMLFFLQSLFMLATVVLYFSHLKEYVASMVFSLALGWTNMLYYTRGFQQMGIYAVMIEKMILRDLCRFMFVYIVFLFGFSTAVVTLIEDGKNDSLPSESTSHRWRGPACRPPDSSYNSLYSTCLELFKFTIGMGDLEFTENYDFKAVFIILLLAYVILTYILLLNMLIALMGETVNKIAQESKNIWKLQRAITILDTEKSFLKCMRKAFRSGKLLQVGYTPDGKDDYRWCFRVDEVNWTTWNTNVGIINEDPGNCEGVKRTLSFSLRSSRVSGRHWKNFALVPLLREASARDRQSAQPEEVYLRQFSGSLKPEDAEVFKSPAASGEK
How it was run: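 Calcium influx kinetics via Fluo-8 (480/520 nm) in TRPV1-expressing cells, 2000/well cultured overnight at 35.5C. Compound-alone read 3 min (agonist phase), followed by EC20 capsaicin challenge for 2 min (enhancer phase).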

[2] = molecular target: Thyrotropin receptor (Homo sapiens) (UniProt P16473); experiment: qHTS Assay for Antagonists of the Thyroid Stimulating Hormone Receptor (AID 488980); note: series mostly up to about 58 µM
Thyrotropin receptor (Homo sapiens), sequence (P16473 whole entry, looked up): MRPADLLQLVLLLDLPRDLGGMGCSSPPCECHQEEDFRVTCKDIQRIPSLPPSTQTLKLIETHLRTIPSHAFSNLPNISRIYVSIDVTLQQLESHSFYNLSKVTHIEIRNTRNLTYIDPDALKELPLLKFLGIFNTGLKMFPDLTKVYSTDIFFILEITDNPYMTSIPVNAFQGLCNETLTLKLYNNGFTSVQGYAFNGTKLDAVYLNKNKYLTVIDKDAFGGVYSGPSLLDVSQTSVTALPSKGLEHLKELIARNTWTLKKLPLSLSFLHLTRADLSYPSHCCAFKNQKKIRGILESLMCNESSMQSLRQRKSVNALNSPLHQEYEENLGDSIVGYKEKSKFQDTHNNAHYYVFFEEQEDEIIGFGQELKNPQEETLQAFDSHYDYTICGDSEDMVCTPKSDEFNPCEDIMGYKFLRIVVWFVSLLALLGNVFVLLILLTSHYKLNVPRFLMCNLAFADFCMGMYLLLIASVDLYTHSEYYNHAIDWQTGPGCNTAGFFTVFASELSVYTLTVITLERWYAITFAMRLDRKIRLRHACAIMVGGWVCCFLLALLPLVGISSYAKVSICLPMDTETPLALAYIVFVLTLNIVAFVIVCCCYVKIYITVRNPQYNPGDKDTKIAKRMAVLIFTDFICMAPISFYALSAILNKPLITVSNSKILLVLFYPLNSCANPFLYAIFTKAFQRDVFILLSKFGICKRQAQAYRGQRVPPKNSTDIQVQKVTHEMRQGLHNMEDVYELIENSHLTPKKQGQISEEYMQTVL
How it was run: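 TSHR-transfected HEK293 cells (2000/well) in HEPES-buffered HBSS with 70 uM RO 20-1724 were stimulated with 4 nM TSH (EC80, final) in the presence of compound. cAMP was measured by HTRF competition after lysis and 30 min at RT.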

[3] = molecular target: D(1A) dopamine receptor (Homo sapiens) (UniProt P21728); experiment: HTS Assay for Allosteric Agonists of the Human D1 Dopamine Receptor: Primary Screen for Potentiators (AID 488982)
D(1A) dopamine receptor (Homo sapiens), sequence (P21728 whole entry, looked up): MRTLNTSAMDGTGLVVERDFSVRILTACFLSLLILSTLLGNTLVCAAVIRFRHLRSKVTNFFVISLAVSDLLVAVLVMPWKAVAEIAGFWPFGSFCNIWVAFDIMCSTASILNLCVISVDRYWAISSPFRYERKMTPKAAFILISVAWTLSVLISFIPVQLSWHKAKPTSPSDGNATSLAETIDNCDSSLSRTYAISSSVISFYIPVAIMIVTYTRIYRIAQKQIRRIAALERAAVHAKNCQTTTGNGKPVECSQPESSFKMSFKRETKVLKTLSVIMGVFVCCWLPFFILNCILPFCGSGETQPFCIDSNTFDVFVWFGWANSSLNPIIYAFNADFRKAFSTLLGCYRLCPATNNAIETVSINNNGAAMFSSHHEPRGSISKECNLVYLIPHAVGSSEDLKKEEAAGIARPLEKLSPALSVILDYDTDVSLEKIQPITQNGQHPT
How it was run: (§1)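 Calcium flux in an inducible, force-coupled HEK293 Trex D1 line (overnight at 30 C): agonist mode is the 180 s kinetic read after compound; potentiator mode is the following 180 s read after dopamine at EC20.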

[4] = molecular target: D(1A) dopamine receptor (Homo sapiens) (UniProt P21728); experiment: HTS Assay for Allosteric Agonists of the Human D1 Dopamine Receptor: Primary Screen for Antagonists (AID 488983);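 note: calcium flux response to an EC80 dopamine challenge measured with no-wash dye; nearly all actives have a fitted effect of over 65% in size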; note: potency is the fitted concentration of half-maximal effect
How it was run: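 Kinetic fluorescence at 1 cycle/sec tracked intracellular calcium in force-coupled, tetracycline-inducible HEK293 T-REx D1 cells. Loss of response to an EC80 dopamine dose, given 180 s after compound, marked antagonists.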

[5] = Validation screen for small molecules that induce genotoxicity in human embryonic kidney (HEK293T) cells expressing luciferase-tagged ELG1 (AID 493106)
How it was run: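 Cells were dispensed at 2,000 per well, then 23 nL compound or DMSO was pinned in. After 16 hr at 37 °C and 5% CO2, ONE-Glo reagent was added. Luciferase activity was measured following 30 min at room temperature.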

[6] = molecular target: ATPase family AAA domain-containing protein 5 (Homo sapiens) (UniProt Q96QE3); experiment: Validation screen for small molecules that inhibit ELG1-dependent DNA repair in human embryonic kidney (HEK293T) cells expressing luciferase-tagged ELG1 (AID 493107); note: nearly all actives have a fitted effect of over 70% in size; note: potency is the fitted concentration of half-maximal effect
ATPase family AAA domain-containing protein 5 (Homo sapiens), sequence (Q96QE3 whole entry, looked up, the tested form may be a part): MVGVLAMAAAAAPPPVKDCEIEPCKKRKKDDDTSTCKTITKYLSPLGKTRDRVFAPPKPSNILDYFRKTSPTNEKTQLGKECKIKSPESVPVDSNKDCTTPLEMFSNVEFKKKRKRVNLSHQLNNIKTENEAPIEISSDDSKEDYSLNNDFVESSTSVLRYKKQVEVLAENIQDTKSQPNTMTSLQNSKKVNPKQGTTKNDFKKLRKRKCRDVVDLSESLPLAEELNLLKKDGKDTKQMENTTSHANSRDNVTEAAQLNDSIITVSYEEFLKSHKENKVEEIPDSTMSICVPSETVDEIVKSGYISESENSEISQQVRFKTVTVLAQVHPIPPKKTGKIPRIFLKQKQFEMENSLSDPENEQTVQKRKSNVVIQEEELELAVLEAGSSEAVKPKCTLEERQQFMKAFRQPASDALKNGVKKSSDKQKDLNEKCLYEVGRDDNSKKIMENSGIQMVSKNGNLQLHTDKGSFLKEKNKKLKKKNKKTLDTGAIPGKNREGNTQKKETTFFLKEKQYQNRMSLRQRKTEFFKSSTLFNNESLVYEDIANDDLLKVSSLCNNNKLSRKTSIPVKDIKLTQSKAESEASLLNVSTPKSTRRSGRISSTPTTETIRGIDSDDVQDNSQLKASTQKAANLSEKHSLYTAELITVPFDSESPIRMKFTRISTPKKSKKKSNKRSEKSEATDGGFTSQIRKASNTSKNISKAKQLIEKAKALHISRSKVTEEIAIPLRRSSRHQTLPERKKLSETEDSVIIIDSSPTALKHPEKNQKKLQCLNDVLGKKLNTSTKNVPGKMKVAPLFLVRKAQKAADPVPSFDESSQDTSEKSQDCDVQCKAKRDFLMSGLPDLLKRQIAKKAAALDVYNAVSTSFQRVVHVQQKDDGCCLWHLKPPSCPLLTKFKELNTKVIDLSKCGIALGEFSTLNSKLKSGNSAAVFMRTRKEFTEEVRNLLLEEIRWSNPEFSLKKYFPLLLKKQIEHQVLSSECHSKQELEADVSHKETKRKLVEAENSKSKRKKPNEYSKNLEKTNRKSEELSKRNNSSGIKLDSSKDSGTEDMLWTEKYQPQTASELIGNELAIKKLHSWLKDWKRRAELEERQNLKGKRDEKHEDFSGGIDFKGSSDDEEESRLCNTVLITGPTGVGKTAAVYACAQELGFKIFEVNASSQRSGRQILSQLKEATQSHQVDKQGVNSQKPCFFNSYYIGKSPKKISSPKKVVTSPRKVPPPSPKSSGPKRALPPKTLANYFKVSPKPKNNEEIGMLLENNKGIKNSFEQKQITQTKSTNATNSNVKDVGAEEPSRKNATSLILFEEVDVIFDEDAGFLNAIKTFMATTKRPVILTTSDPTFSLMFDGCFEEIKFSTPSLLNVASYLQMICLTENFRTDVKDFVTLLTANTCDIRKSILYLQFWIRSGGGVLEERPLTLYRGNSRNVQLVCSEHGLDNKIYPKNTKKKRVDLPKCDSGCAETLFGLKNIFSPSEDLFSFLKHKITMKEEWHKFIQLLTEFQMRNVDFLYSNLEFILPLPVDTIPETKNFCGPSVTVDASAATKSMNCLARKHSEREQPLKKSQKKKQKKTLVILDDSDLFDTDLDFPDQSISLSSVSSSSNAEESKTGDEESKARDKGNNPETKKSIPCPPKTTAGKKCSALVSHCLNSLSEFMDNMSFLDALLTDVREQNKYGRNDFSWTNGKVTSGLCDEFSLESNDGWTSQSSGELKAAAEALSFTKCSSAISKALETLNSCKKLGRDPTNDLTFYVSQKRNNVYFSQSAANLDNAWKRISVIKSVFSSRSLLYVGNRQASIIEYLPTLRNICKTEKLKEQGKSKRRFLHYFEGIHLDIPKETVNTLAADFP
How it was run: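 Cells are dispensed in 1536-well format, then 5-fluorouridine and compound are pinned in. After a 16 hr incubation at 37 °C and 5% CO2, ONE-Glo is added and luciferase measured on a CCD imager.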

[7] = molecular target: Thyrotropin-releasing hormone receptor (Homo sapiens) (UniProt P34981); experiment: qHTS for Small Molecule Agonists and Allosteric Enhancers of Human TRH Receptor: Validation Screen for Agonists (AID 493127;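 active = calcium activation more than 3 SD above the typical response in the agonist read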;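 note: intracellular calcium rise by fluo-8 fluorescence before TRH EC20 addition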); conditions: TRH receptor agonist cell assay; at 2 µM; active compounds read high
Thyrotropin-releasing hormone receptor (Homo sapiens), sequence (P34981 whole entry, looked up): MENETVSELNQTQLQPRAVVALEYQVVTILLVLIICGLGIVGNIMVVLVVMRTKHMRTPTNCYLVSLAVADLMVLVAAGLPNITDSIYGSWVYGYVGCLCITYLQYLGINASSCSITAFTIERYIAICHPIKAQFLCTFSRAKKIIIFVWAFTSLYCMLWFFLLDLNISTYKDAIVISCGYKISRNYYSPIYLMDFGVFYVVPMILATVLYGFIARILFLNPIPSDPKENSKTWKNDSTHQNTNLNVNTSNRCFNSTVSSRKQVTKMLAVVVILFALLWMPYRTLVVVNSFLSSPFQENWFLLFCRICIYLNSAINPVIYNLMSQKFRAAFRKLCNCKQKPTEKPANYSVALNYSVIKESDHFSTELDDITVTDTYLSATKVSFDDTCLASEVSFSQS
How it was run: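 Compounds are added by online pintool to dye-loaded TRHR cells while fluorescence is recorded every second. A rise in calcium signal during the agonist read marks activation; a later 10 nM TRH addition (EC20) serves the separate enhancer mode.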

[8] = molecular target: D(1A) dopamine receptor (Homo sapiens) (UniProt P21728); experiment: HTS Assay for Allosteric Agonists of the Human D1 Dopamine Receptor: Primary Screen for Agonists (AID 488981)
How it was run: as §1

[9] = molecular target: Tyrosyl-DNA phosphodiesterase 1 (Homo sapiens) (UniProt Q9NUW8); experiment: Confirmation Assay for Inhibitors of Tyrosyl-DNA Phosphodiesterase (TDP1) (AID 489007); conditions: recombinant human TDP1 enzymatic activity, dose-response; note: potency is the fitted concentration of half-maximal effect; nearly all actives have a fitted effect of over 40% in size
Tyrosyl-DNA phosphodiesterase 1 (Homo sapiens), sequence (Q9NUW8 whole entry, looked up): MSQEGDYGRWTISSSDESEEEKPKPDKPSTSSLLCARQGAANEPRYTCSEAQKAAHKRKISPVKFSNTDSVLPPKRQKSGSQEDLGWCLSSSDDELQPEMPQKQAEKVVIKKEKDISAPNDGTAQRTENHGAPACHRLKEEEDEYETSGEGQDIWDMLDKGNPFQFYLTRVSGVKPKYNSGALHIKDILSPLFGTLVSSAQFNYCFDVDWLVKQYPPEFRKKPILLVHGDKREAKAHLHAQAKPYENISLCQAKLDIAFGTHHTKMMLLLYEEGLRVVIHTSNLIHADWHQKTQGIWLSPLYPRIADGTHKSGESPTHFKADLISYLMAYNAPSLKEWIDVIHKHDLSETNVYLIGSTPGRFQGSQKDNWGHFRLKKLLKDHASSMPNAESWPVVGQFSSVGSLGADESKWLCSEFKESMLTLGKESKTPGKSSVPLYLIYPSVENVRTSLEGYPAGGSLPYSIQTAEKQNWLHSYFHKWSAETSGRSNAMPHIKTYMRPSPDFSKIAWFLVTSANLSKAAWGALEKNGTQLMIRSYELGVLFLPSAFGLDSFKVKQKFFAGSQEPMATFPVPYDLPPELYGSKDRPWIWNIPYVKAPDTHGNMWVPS
How it was run: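 Compounds are preincubated 15 min at room temperature with 1 nM recombinant human Tdp1. The reaction starts on adding 15 nM FITC-phosphotyrosine DNA substrate, runs 5 min, and is detected by AlphaScreen beads after 10 min.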

[10] = molecular target: ATP-dependent 6-phosphofructokinase (Trypanosoma brucei brucei) (UniProt O15648); experiment: qHTS Assay to Find Inhibitors of T. brucei phosphofructokinase: hit validation (AID 492961);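 note: luminescence reports ADP formed as PFK phosphorylates fructose-6-phosphate with ATP; series mostly up to about 51 µM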
How it was run: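 ADP-Glo luminescence read-out of ADP formed by 1.25 nM PFK from 0.1 mM ATP and 0.5 mM F6P (TEA pH 8.0, 45 min, RT). Compounds titrated; activity normalized to no-enzyme and full-enzyme controls.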

Row | SMILES | outcome [1] | outcome [2] | Potency [3] | Potency [4] | Potency [5] | Potency [6] | activation [7] | Potency [8] | Potency [9] | outcome [10]
1 | Oc1ccc(Cn2cc[nH]c2=S)cc1 | inactive | inactive | inactive | inactive | inactive | inactive | 1.06% |  |  | 
2 | C=CCN1CCc2cc(O)c(O)cc2C(c2ccccc2)C1 (stereo unspecified) | inactive | inactive | inactive |  | inactive | inactive | 1.38% | inactive |  | 
3 | CC(/C=C/c1cccc(Oc2ccc(F)cc2)c1)N(O)C(N)=O (stereo unspecified) | inactive | inactive | inactive | inactive |  |  | 1% | inactive |  | 
4 | CCCCOC(=O)NS(=O)(=O)c1sc(CC(C)C)cc1-c1ccc(Cn2c(CC)nc3c(C)cc(C)nc32)cc1 | inactive | inactive | inactive |  | inactive | 8.2 µM (active) | 2.25% | inactive |  | 
5 | Nc1nc2ccc(Cl)cc2c2nc(-c3ccco3)nn12 | inactive | inactive |  |  |  |  | 0.25% | inactive |  | 
6 | CCCc1c(-c2ccc(O)cc2)nn(-c2ccc(O)cc2)c1-c1ccc(O)cc1 | inactive | inactive | inactive |  | inactive | inactive | 2.12% | inactive |  | 
7 | Cc1cccc(C)c1OCC(N)C(C)C (stereo unspecified) | inactive |  | inactive | inactive | inactive | inactive | 1.56% | inactive |  | 
8 | Cc1cc2c(cc1Cl)N(C(=O)Nc1ccnc3ccccc13)CC2 | inactive |  | inactive | inactive | inactive | inactive | 1.44% | inactive |  | 
9 | NCC(O)c1ccc(O)c(O)c1 (stereo unspecified) | inactive |  | inactive | 14.1 µM (active) | inactive |  |  | inactive |  | 
10 | Cc1nc(N=Nc2ccc(S(=O)(=O)O)cc2S(=O)(=O)O)c(COP(=O)(O)O)c(C=O)c1O | inactive |  | inactive | inactive | inactive | inactive | 0.938% | inactive | 7.08 µM (active) | 
11 | COC1(C2=NCCN2)COc2ccccc2O1 (stereo unspecified) | inactive |  | inactive | inactive | inactive |  | 1.62% | inactive |  | 
12 | CN(C)CCC(c1ccc(Br)cc1)c1ccccn1 (stereo unspecified) | inactive |  | inactive | inactive | inactive | inactive |  | inactive |  | 
13 | N[C@H](C(=O)O)[C@H](O)C(=O)O | inactive |  | inactive | inactive | inactive |  | 0.0625% | inactive |  | 
14 | C=CCN1CCc2c(cc(O)c(O)c2Cl)C(c2ccccc2)C1 (stereo unspecified) | inactive | inactive | inactive |  | inactive | inactive | -5.75% |  |  | 
15 | O=C(O)c1ccccc1Nc1ccccc1 | inactive |  | inactive | inactive | inactive |  | -4.31% | inactive |  | 
16 | CSC(N)=NCCC[C@H](N)C(=O)O | inactive |  | inactive | inactive | inactive | inactive | 0.75% | inactive |  | 
17 | CC1CCN=C(N)S1 (stereo unspecified) | inactive | inactive |  | inactive | inactive | inactive | -2.88% |  |  | 
18 | O=C(O)/C=C/c1ccc(O)c(O)c1 | inactive | inactive | inactive | inactive | inactive | inactive | 0.25% |  |  | 
19 | NC(=O)CNCCC(c1ccccc1)c1ccccc1 | inactive |  | inactive | inactive | inactive | inactive | 1.81% | inactive |  | 
20 | CC(C)(C)c1cc(/C=C(\C#N)C(N)=S)cc(C(C)(C)C)c1O | inactive | inactive | inactive |  | inactive |  | 10.6% |  |  | 
21 | CC[N+](CC)(CC)CC(=O)Nc1c(C)cccc1C | inactive |  | inactive | inactive | inactive | inactive | 0.625% | inactive |  | 
22 | CNC(=O)c1cc2c(cn1)[nH]c1ccccc12 | inactive | inactive | inactive | inactive |  |  | 0.75% |  |  | 
23 | NC/C=C\C(=O)O | inactive |  | inactive | inactive | inactive | inactive | 0.75% | inactive |  | 
24 | O=c1oc(Cl)c(Cl)c2ccccc12 | inactive | inactive | inactive | inactive | inactive |  | -4.69% |  |  | 
25 | COc1ccccc1N1CCN(CCCCN2C(=O)c3ccccc3C2=O)CC1 | inactive | inactive | inactive | 10 µM (active) | inactive | inactive | -3.44% |  |  | 
26 | CC(C)NC[C@H](O)COc1ccc(CC(N)=O)cc1 | inactive |  | inactive | inactive | inactive | inactive | 0.25% and -0.125% | inactive |  | inactive
27 | C[C@H](O)C(=O)C1=Nc2c(nc(N)[nH]c2=O)NC1 | inactive | inactive | inactive | inactive | inactive | inactive | 1.06% |  |  | 
28 | c1ccc2nc(C3=NCCN3)ccc2c1 | inactive |  | inactive | inactive | inactive | inactive | 0.0625% | inactive |  | 
